Measured values reported in ChEMBL document CHEMBL3433997, “St. Jude Leishmania screening dataset” (2016).
Where “and” joins values, the source holds several entries; their conditions need not be identical. Identical values can stand only once.

Legend:
Assay type in all cases: functional
[1] = target: Solute carrier family 2, facilitated glucose transporter member 1 (Homo sapiens) (UniProt P11166); assay: ST_JUDE_LEISH: Cytotoxicity at 2uM final concentration against transgenic Leishmania Mexicana promastigotes LmGLUT1 that are glucose transport deficient and complemented with the human glucose transporter GLUT1. Activity is measured by DNA content using SYBR green in vitro
[2] = target: Hexose transporter 1 (Plasmodium falciparum) (UniProt O97467); assay: ST_JUDE_LEISH: Cytotoxicity at 2uM final concentration against transgenic Leishmania Mexicana promastigotes LmPfHT that are glucose transport deficient and complemented with the Plasmodium falciparum hexose transporter. Activity is measured by DNA content using SYBR green in vitro
[3] = target: Glucose transporter (Leishmania mexicana) (UniProt O61059); assay: ST_JUDE_LEISH: Cytotoxicity at 2uM final concentration against transgenic Leishmania Mexicana promastigotes LmGT2 that are glucose transport deficient and complemented with the L. Mexicana glucose transporter 2. Activity is measured by DNA content using SYBR green in vitro

Solute carrier family 2, facilitated glucose transporter member 1 (Homo sapiens), sequence (P11166 whole entry): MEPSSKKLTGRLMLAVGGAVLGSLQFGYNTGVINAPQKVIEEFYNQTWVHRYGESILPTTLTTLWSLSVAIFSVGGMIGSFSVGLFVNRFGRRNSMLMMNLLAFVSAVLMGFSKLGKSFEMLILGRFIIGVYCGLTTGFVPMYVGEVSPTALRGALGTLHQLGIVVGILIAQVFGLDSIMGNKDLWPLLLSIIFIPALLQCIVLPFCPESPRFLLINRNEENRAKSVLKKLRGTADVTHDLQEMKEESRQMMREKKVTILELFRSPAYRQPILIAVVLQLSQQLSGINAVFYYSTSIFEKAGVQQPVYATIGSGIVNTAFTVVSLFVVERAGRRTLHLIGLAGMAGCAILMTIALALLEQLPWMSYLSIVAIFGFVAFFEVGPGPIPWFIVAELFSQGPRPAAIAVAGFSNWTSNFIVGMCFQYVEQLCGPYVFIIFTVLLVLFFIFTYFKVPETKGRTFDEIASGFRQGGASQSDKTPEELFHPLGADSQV

| Compound | inhibition [1] | inhibition [2] | inhibition [3] |
| --- | --- | --- | --- |
| CN(C)Cc1cccc(-c2ccc(NC(=O)c3ccc4c(=O)n(CCN5CCCCC5)cnc4c3)cc2)c1 | 3.67% | 3.74% | 0.81% |
| C[C@H]1CN(Cc2cccc(-c3cc(CNC(=O)c4cccc(CN5CCN(C/C=C/c6ccccc6)CC5)c4)ccc3F)c2)CCN1 | 11.6% | 10.6% | 12.7% |
| Cc1cccc2nc(-c3ccc(-c4cccc(NC(=O)c5ccncc5)c4)cc3)[nH]c12 | 0.03% | -0.47% | 1.08% |
| CN1CCN(CCCN(Cc2csc(-c3ccc(CNCc4ccccc4)cc3)n2)C(=O)c2cc(F)cc(F)c2)CC1 | 4.63% | 2.02% | 1.42% |
| CCN(CCCN1CCCCC1)c1cc(C)nc(Nc2cccc(C(F)(F)F)c2C)n1 | -0.36% | 1.74% | 0.96% |
| COc1ccc2nccc([C@@H](O)CN3CCC(NC(=O)c4ccc(Cl)c(Cl)c4)CC3)c2c1 | 25.5% | 41.7% | 18.8% |
| Cc1c(CCC#N)c(NCc2ccccc2)n2c(nc3ccccc32)c1C#N | 1.13% | 0.53% | -0.97% |
| O=C(Nc1ccc(OC2CCN(Cc3ccc(F)cc3)CC2)c(Cl)c1)c1ccc(F)cc1 | 2.58% | 3.52% | 7.21% |
| COc1ccccc1CN1CCC(CNC(=O)c2cc(-c3ccc(N(C)C)cc3)cs2)C1 (stereo not drawn) | 15.2% | 11.8% | 10.9% |
| CCOc1ccc2nc(C)cc(N/N=C/c3ccccc3[N+](=O)[O-])c2c1 | 33.1% | 26.4% | 33.9% |
| Cc1ccccc1C1CCN(C2CCC(NC(=O)C3=Cc4ccccc4OC3)CC2)CC1 (stereo not drawn) | 5.24% | 4.94% | 4.67% |
| O=C(Nc1cccc(C2=NCCCN2)c1)Nc1cccc(C2=NCCCN2)c1 | 2.31% | 1.94% | 0.46% |
| Nc1nc2c(cnn2CCCCCCCP(=O)(O)O)c(=O)[nH]1 | -0.8% | 0.25% | -0.36% |
| CC1CN(Cc2ccc(C#N)cc2)CCN1c1ccc(NC(=O)c2cccs2)cc1 (stereo not drawn) | 8.47% | 8.63% | 8.98% |
| Cc1cc(I)ccc1Nc1nc2nonc2nc1Nc1ccc(I)cc1C | 9.92% | 9.02% | 9.11% |
| CC(C)(C)CCN1CCC(CNC(=O)c2cc(-c3cccc(Cl)c3)cs2)C1 (stereo not drawn) | 0.6% | -0.8% | -1.21% |
| Oc1c(C(Nc2nc3ccccc3s2)c2ccc(OC(F)F)cc2)ccc2cccnc12 (stereo not drawn) | 4.38% | 0.37% | -1.77% |
| O=S(=O)(c1ccccc1Cl)N1CCCCC(c2ccc(C(F)(F)F)cc2)=N1 | 1.24% | 2.48% | -2.05% |
| Cc1ccc(C(NC(=O)C2CCCCC2)c2ccc3cccnc3c2O)cc1 (stereo not drawn) | 0.75% | 1.7% | 0.54% |
| O=C(NCCN1CCC(NC(=O)c2ccc(-c3ccccn3)s2)CC1)c1cccc(C(F)(F)F)c1 | 3.66% | 2.93% | 3.43% |
| CC(C)c1ccc(OCC(O)CN(CCN2CCOCC2)C(=O)Nc2ccc(Br)cc2)cc1 (stereo not drawn) | 7.44% | 5.63% | 9.58% |
| C[C@@H]([C@@H](CCCc1ccc(Cl)cc1)C(=O)N[C@H](C(=O)Nc1cccnc1)C(C)(C)C)N(O)C=O | 1.13% | 0.19% | 1.52% |
| CC(C)(C)c1ccc(CNCC(C)(C)c2nc(-c3ccnc(N)n3)c(-c3ccc(Cl)c(O)c3)[nH]2)cc1 | 5.04% | 6.23% | 4.54% |
| CCn1c(-c2nonc2N)nc2c(Cl)ncc(O[C@H](CCN)c3ccccc3F)c21 | 58.6% | 48.5% | 20.2% |

| Compound | inhibition [1] | inhibition [2] | inhibition [3] |
| --- | --- | --- | --- |
| C[C@@H](N/C(=N\c1ccc(-c2ccccc2)cc1)Nc1ccc(C#N)cc1O)c1ccc(Br)cc1 | 2.33% | 2.45% | 2.66% |
| CN1CCCN(c2ccnc3cc4c(cc23)N(C(=O)c2ccc(Cl)cc2Cl)CC4)CC1 | -0.4% | 2.07% | 0.94% |
| O=C(NCc1ccc(F)cc1)Nc1ccc(-c2cccc(-c3nc4cc(F)ccc4[nH]3)c2)cc1 | 7.44% | 6.92% | -1% |
| Cc1ccc(CNC(=O)[C@H](CCCN)Nc2nc(Nc3ccccc3)ncc2C)cc1 | 1.37% | 0.93% | 1.15% |
| Cc1cc(N[C@@H](Cc2ccccc2)C(=O)NCc2cccs2)nc(NCCc2ccccc2)n1 | 2.96% | 2.94% | -1.2% |
| Nc1ncc(-c2ccccc2)cc1-c1nc2cc(Cl)c(F)cc2[nH]1 | 7.29% | 8.28% | 3.16% |
| O=C(NC1CC1)c1ccc2cc(C(=O)N3Cc4ccccc4C(c4ccccc4)C3)ccc2c1 (stereo not drawn) | 2.37% | -0.61% | -1.42% |
| O=C(CCNc1ccnc(NCCc2ccccc2)n1)Nc1ccccc1 | -0.28% | 3.7% | 2.66% |
| O=C(NC1CCN(c2ccc(F)cc2[N+](=O)[O-])CC1)c1cccs1 | 4.31% | 3.82% | 2.71% |
| Clc1cccc(C=NNc2nc(=Nc3ccccc3)[nH]c(=Nc3ccccc3)[nH]2)c1 | 8.44% | 5.13% | 3.05% |
| COc1cc(F)c2ncc(Cl)c(CCN3CCC(NCc4cc5c(cn4)OCCO5)CC3)c2c1 | 28.4% | 41.5% | 55.4% |
| O=C(N[C@H]1CCCC[C@H]1C(=O)O)c1ccccc1 | 0.5% | 1.61% | 0.81% |
| O=S(=O)(c1ccc2ccccc2c1)N1CCCN(Cc2ccc(OCCCN3CCCCC3)cc2)CC1 | 63% | 71.4% | 45.5% |
| CCOc1ccc2[nH]c(C)cc(=NN=Cc3ccc(Cl)cc3)c2c1 | -0.27% | 0.45% | -1.27% |
| c1ccc(Oc2ccc(Nc3ccnc4cc(-c5ccc(CN6CCOCC6)o5)ccc34)cc2)nc1 | -1.57% | -1.03% | -0.13% |
| O=C(Nc1cccc(C(F)(F)F)c1)c1ccc(S(=O)(=O)NCC2CCCN2CC2CCCCC2)cc1 (stereo not drawn) | 1.8% | 3.93% | -0.18% |
| Brc1ccc(Nc2nc3ccccc3nc2Nc2ccc(Br)cc2)cc1 | 9.39% | 6.78% | 9.68% |
| COc1ccc(NC(=O)c2c(NC(=O)c3cccs3)sc3c2CCCC3)cc1 | 0.31% | 2.45% | 5.21% |
| Oc1cc(NCc2ccccc2NCc2ccc(Cl)c(Cl)c2)nc2ccccc12 | 2.41% | 3.68% | 3.11% |
| OC(CNc1ccnc(Nc2cccc(Cl)c2)n1)c1ccc(C(F)(F)F)cc1 (stereo not drawn) | 9.21% | 7.14% | 5.22% |
| Cc1ccc(Cc2c(C)nc3nc(N)nc(N)c3c2C)cc1 | 69.9% | 73.4% | 54.4% |
| c1ccc(Oc2ccc(Nc3ccnc4cc(-c5ccc(CNCCN6CCOCC6)o5)ccc34)cc2)nc1 | 2.93% | 2.52% | 2.3% |
| CCc1cn(C)c2c(N3CCCC3=O)cc(C(=O)N[C@@H](Cc3ccccc3)[C@H](O)CNC3CCCCC3)cc12 | 10.2% | 11% | 11.5% |
| CC(=O)Nc1cccc(C(=O)Nc2nc3ccc(-c4cc(=O)[nH]c(Nc5ccccc5Cl)n4)cc3[nH]2)c1 | 4.21% | 2.23% | 5.36% |

| Compound | inhibition [1] | inhibition [2] | inhibition [3] |
| --- | --- | --- | --- |
| COc1cc(NC(=O)/C=C/c2ccccc2OC(F)(F)F)cc(OCCN2CCCCC2)c1 | 2.6% | 1.06% | 1.67% |
| CCN(CCCNc1nc(=S)[nH]c2cc(OC)c(OC)cc12)c1ccccc1 | -0.4% | -1.25% | -4.13% |
| Cc1cccc2nc(-c3cccc(-c4ccc(NC(=O)c5cnccc5C(F)(F)F)cc4)c3)[nH]c12 | 1.18% | -0.42% | 3.44% |
| Cc1ccccc1C1CCN(C2CCC(NC(=O)c3cc4cc(C(C)C)ccc4[nH]3)CC2)CC1 (stereo not drawn) | 1.91% | 2.91% | 1.43% |
| COc1ccc2[nH]ccc(=NN=Cc3ccccc3Cl)c2c1 | 7.36% | 12.6% | 2.03% |
| CN(Cc1cnc2nc(N)nc(N)c2n1)c1ccc(C(=O)N[C@@H](CCC(=O)O)C(=O)O)cc1 | 3.29% and 4.83% and 0.58% | 2.33% and 2.91% and 0.06% | -0.37% and 1.34% and 3.42% |
| CCCNCc1ccc(-c2ccc(CN(Cc3ccc4c(c3)OCO4)C(=O)[C@H]3CCCO3)cc2)nc1 | 13.6% | 10.6% | 8.76% |
| CCOC(=O)CC[C@@H](NC(=O)c1ccc(NCc2ccc3ccc4nc(C)[nH]c(=O)c4c3c2)cc1F)C(=O)N[C@@H](Cc1c[nH]c2ccccc12)C(=O)OCC | 1.56% | 1.89% | 3.35% |
| CC(C)NCc1ccc(-c2ccc(CN3CCCC(c4ccccc4)C3)cc2)c(C(=O)NC2Cc3ccccc3C2)c1 (stereo not drawn) | 16.8% | 17.4% | 11% |
| CNc1ccc(CNCc2ccc(-c3ccc(-c4nc5cccc(C)c5[nH]4)cc3)cc2)cc1 | 18.3% | 15.5% | 7.71% |
| CCCNCc1ccc(-c2ccc(CN(CCOC)C(=O)[C@H]3CCCO3)cc2)nc1 | 4.56% | 4.55% | 4.1% |
| CN1CCN(c2ccc3nccc(CCN4CCC(NCc5ccc6c(n5)NC(=O)CO6)CC4)c3n2)CC1 | -0.03% | -0.01% | -0.12% |
| CCCC(C)Nc1nc(C)cc(N[C@@H](CC(C)C)C(=O)NCc2ccc(C)cc2)n1 (stereo partly drawn) | 3.04% | 4.01% | 0.38% |
| Cc1cccc(OCCCCON2C(=N)N=C(N)NC2(C)C)c1C | 0.1% | 0.14% | 1.69% |
| NC1CCN(c2nc(NCCCc3ccc(O)cc3)nc(NCc3ccccc3-c3ccccc3)n2)CC1 | 0.77% | 0.01% | 1.09% |
| Nc1nc(N)c2c(CCc3ccc(Cl)c(Cl)c3)cccc2n1 | 10.7% | 11.2% | 8.14% |
| COc1cc2/c(=N/c3ccc(Br)cc3F)nc[nH]c2cc1OCC1CCN(C)CC1 | -0.8% | 2.56% | 0.95% |
| O=C(NCCc1ccccc1)N(Cc1cccc(-c2ccc(CNCc3ccc4c(c3)OCO4)cc2)c1)C1CCN(Cc2ccccc2)CC1 | 1.17% | 2.76% | 1.29% |
| CC12CN3CC(C)(CN(C1)C3c1cc(Br)ccc1O)C2O (stereo not drawn) | -3.78% | -1.64% | 4.22% |
| CC(C)(C)c1ccc(NC(=O)c2cccc(CN3CCCN(Cc4ccc(F)cc4)CC3)c2)cc1 | 3% | 2.6% | 1.15% |
| CCN(CC)CCCCNc1cc(-c2[nH]c(C(C)(C)C)nc2-c2ccc3cc(OC)ccc3c2)ccn1 | 4.69% | 4.79% | 1.94% |
| COc1ccccc1N1CCN(CCCCNC(=O)c2ccc(NC(=O)c3ccc(OC(F)(F)F)cc3)cc2)CC1 | 1.23% | -0.16% | 1.25% |
| N#Cc1ccc(CN2CCC(Oc3ccc(NC(=O)c4ccco4)cc3Cl)C2)cc1 (stereo not drawn) | 3.53% | 0.89% | -0.68% |
